In PubChem BioAssay AID1345085 (National Center for Advancing Translational Sciences (NCATS), 2018):
Inconclusive results are not listed. Activity calls are given as the source filed them. The call rests on the fitted dose curve; in most records, active means well fitted cell-killing curve with a large enough effect; inconclusive means small, poorly fitted or top-dose-only effect, or effect the other way; inactive means no such curve, though single readings can be large or run the other way.
Further: nearly all actives have a fitted effect of over 55% in size.
Potency means the concentration at half of the fitted maximal effect.

Each molecule was assayed on CASKI (assay: Confirmatory qHTS for gynecologic anti-cancer compounds from libraries of approved drugs and bioactive compounds). Details: gynecologic cancer cell panel viability, ATPlite luminescence, 48 h; series mostly up to 57.6 µM.
Summary of the method: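 Cells (1,000/well) plated 16 h, then exposed 48 h at 37 °C to 11 concentrations (1:3) from 57.5 uM to 0.977 nM. Viability by ATPlite luminescence after 15 min; IC50 derived, with HEK 293T used for selectivity index.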
With `COc1cc(N2CCC(N(C)C)CC2)ccc1Nc1ncc(Cl)c(Nc2ccccc2P(C)(C)=O)n1` the Potency was 7.69 µM (active). With `Cc1nc(N)ncc1-c1nc(N2CCOCC2)c2sc(C(C)(C)O)cc2n1` the Potency was 0.769 µM (active). With `c1cc(N[C@@H]2CCNC2)nc(-c2cnc3ccc(-c4cn[nH]c4)cn23)c1` the Potency was 27.3 µM (active). For `CNc1nc(Nc2ccc(C(=O)N3CCOCC3)cc2OC)ncc1Cl`, the Potency was “inactive”. In the case of `CCN1C[C@H](C)n2c(c(O)c3c(=O)n(Cc4ccc(F)c(Cl)c4)nc(C(=O)NC)c32)C1=O`, the Potency is reported as “inactive”. In the case of `CN1CCN(Cc2ccc(NC(=O)Nc3ccc(Oc4cc(NC(=O)C5CC5)ncn4)cc3)cc2C(F)(F)F)CC1`, the Potency is reported as 0.611 µM (active). In the case of `CNC(=O)c1nn(C)c2c1C(C)(C)Cc1cnc(Nc3ccc(N4CCN(C)CC4)cc3)nc1-2`, the Potency is reported as 10.9 µM (active). `CNCc1ccc(-c2[nH]c3cc(F)cc4c3c2CCNC4=O)cc1` was tested, and the Potency was “inactive”. `CCN(CC)CCNC(=O)c1c(C)[nH]c(/C=C2\C(=O)Nc3ccc(F)cc32)c1C` was tested, and the Potency was 56.2 µM (active). With `CN(C)c1ccc(-c2nc3ncc(Cl)c(N4CCN(CC(=O)Nc5nccs5)CC4)c3[nH]2)cc1` the Potency was “inactive”. `COc1cc(Nc2c(C#N)cnc3cc(OCCCN4CCN(C)CC4)c(OC)cc23)c(Cl)cc1Cl` was tested, and the Potency was 24.3 µM (active). For `CC(C)CC(=O)Nc1n[nH]c2c1CN(C(=O)C1CCN(C)CC1)C2(C)C`, the Potency was 3.43 µM (active). `Cc1ccccc1C(OCCN(C)C)c1ccccc1` (centres undefined) was tested, and the Potency was “inactive”. With `CN1CCN(c2ccc(OC(F)(F)F)c(Nc3ncc4c(n3)-c3c(c(C(N)=O)nn3CCO)CC4)c2)CC1` the Potency was “inactive”.
